# High-throughput results: PubChem, several laboratories
# KLF5 inhibitor: kruppel-like factor 5 inhibition; DLD-1 KLF5 promoter-luciferase reporter, luminescence; inhibition, % at 5 µM; 290,000 compounds, 0.23% hits;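 active = inhibition above a per-plate limit of that plate's mean compound inhibition plus 3 SD, cut at about 60% in these data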;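 note: 0% = DMSO wells and 100% = LY294002 at 200 µM; higher means less KLF5 promoter-driven luciferase light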
# Ba/F3 V617F tox: loss of viability in JAK2V617F-driven Ba/F3 cells; Ba/F3 EpoR-JAK2V617F viability, ATP luminescence; inhibition, % at 5.6 µM; 220,000 compounds, 1.1% hits;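 active = inhibition above the campaign mean plus 3 SD over all tested compounds, cut at about 24% in these data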;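 note: cytokine-independent growth of Ba/F3 cells driven by EpoR plus mutant JAK2; 0% = DMSO-treated cells and 100% = JAK inhibitor I control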
# aSyn 5UTR inh: MLPCN primary screen, SNCA 5' untranslated region; alpha-synuclein 5'UTR reporter, inhibitor activity; inhibition, % (tested at 7.5 µM); 300,000 compounds, 0.82% hits; AID 1813; in the data active = inhibition above about 60%;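 note: H4 neuroglioblastoma cells stably carrying SNCA 5'UTR luciferase fusion; 0% = DMSO wells and 100% = positive control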
# BaF3 parental: parental Ba/F3 viability inhibition as JAK2V617F counter-screen. CellTiter-Glo ATP luminescence. inhibition, % at 5.6 µM. 220,000 compounds, 1.1% hits;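 active = inhibition above a per-campaign cutoff, the mean inhibition of all tested compounds plus 3 SD, cut at about 27% in these data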;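 note: 0% = DMSO wells and 100% = JAK Inhibitor I control wells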
# IEC-6 tox-1: kills IEC-6 intestinal cells in KLF5 counter-screen | inhibition, % at 5 µM | IEC-6 cytotoxicity, luminescence viability | 290,000 compounds, 0.78% hits;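 note: 0% = plate median of test compound wells and 100% = cytotoxic reference compound wells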
# APP 5UTR inh: APP translation inhibition. SH-SY5Y APP 5'UTR-luciferase reporter, luminescence. inhibition, % at 2 µM. 190,000 compounds, 0.82% hits;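 active = inhibition above a set limit, derived from the sample mean plus 3 SD, cut at about 45% in these data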
# KLF5 confirm: confirmation of KLF5 inhibitors; shares compounds with KLF5 inhibitor; DLD-1 KLF5 promoter firefly luciferase reporter, luminescence; inhibition, % at 4 µM; 610 compounds, 79% hits;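 active = inhibition above a set limit taken from the earlier primary screen, cut at about 63% in these data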;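 note: 0% = DMSO wells and 100% = LY294002 at 200 µM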
# IEC-6 tox-2: rat IEC-6 cytotoxicity, KLF5 inhibitor counter-screen; shares compounds with KLF5 inhibitor; IEC-6 rat intestinal cells, viability luminescence; inhibition, % at 4 µM; 610 compounds, 56% hits; AID 1905; in the data active = inhibition above about 23%;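 note: cells exposed to compounds for 48 hours before viability read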
# IEC-6 tox confirm: IEC-6 cytotoxicity, confirmation assay. shares compounds with IEC-6 tox-1. IEC-6 rat intestinal epithelial viability, luminescence. inhibition, % at 5 µM. 1,900 compounds, 63% hits. AID 1907;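 note: 0% = vehicle and 100% = reference cytotoxic drug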
# The depositor's hits bear a star; . = no result given. Rows were chosen to be rich in hits. Some 2.1% of all compounds tested hit in one or more screens of this group. Cut-off read from the data, not from the text of the source, unless noted: active = inhibition above about 22%; inactive = the rest.
SMILES,KLF5 inhibitor,Ba/F3 V617F tox,aSyn 5UTR inh,BaF3 parental,IEC-6 tox-1,APP 5UTR inh,KLF5 confirm,IEC-6 tox-2,IEC-6 tox confirm
CN1Cc2cc(C(=O)c3cc(Cl)cc(CSc4ncccn4)c3O)cnc2NC1=O,75.2*,70.8*,78.7*,74.8*,72.9*,95.5*,84.9*,59.2*,66.2*
CCOC(=O)C(C)Oc1cccc2c(=O)n(CC(=O)NCc3ccccc3)ccc12 (stereo unspecified),63.1*,72.8*,72.6*,76.2*,81.5*,.,83.6*,57.5*,58.1*
Cc1ccc(CNC(=O)CCc2c(C)nn(-c3ccc(N4CCOCC4)nn3)c2C)cc1,-19.3,.,-3.4,.,-4.1,.,.,.,.
CC(=O)Nc1cccc(OCCCNS(=O)(=O)c2ccc(F)cc2)c1,-8.9,-2.0,.,1.2,-3.2,.,.,.,.
N#Cc1ccc(/C=N/N=C(N)N)cc1,-16.7,2.9,-5.0,6.0,3.6,-15.0,.,.,.
CC(Oc1ccccc1)C(=O)Nc1nnc(S(=O)(=O)N(C)c2ccccc2)s1 (stereo unspecified),-37.6,.,21.1,.,3.2,.,.,.,.
COc1cc(-c2noc(C)c2/C=C/c2cccc([N+](=O)[O-])c2)cc(OC)c1OC,64.2*,.,69.2*,.,79.4*,.,79.5*,54.5*,53.7*
C/C(=N\NC(=O)c1c(Cl)c(C)nn1C)c1ccc(NC(=O)C2CCC2)cc1,65.3*,.,44.0,.,72.6*,.,82.8*,59.9*,52.3*
Cc1ccc2cn[nH]c2c1NC(N)=S,-15.3,-1.3,-0.9,0.8,-4.4,-3.6,.,.,.
CCOC(=O)CNC(=S)N(CCCN1CCN(C)CC1)Cc1cccs1,-33.0,.,-7.2,.,4.1,.,.,.,.
O=c1cc(-c2cccc(F)c2)[nH]c2ccccc12,75.4*,77.5*,86.6*,77.9*,86.3*,93.8*,84.7*,59.9*,56.8*
O=C(N/N=C/c1ccccc1O)c1ccc2c(c1)OCO2,71.9*,.,-46.9,.,76.4*,.,4.4,12.0,18.7
Cc1nn(-c2ccccc2)c(C)c1/C=N/NC(=O)c1cc(-c2ccccc2)n[nH]1,62.9*,70.8*,82.1*,78.4*,76.8*,95.0*,84.2*,65.4*,58.2*
CC[n+]1c(/C=C2\Sc3ccccc3N2C)ccc2cccc(C)c21,68.3*,101.9*,115.8*,104.1*,70.7*,51.9*,114.9*,55.5*,63.8*
Cc1ccc(-c2nn3nnnc3c3ccccc23)cc1C,-9.4,-3.1,34.7,-1.0,-2.0,-10.4,.,.,.
CC(=O)OCC1OC(OCc2cn(C[C@H]3CC[C@H](Cn4cc(COC5OC(COC(C)=O)C(OC(C)=O)C(OC(C)=O)C5OC(C)=O)nn4)O3)nn2)C(OC(C)=O)C(OC(C)=O)C1OC(C)=O (stereo partly specified),-27.9,.,13.9,.,-3.0,.,.,.,.
COc1ccc2c(c1)C=C([C@@H]1C[C@H]3CN(c4ccccc4)C(=O)[C@]34CCCN14)CO2,74.6*,98.6*,-24.2,101.5*,87.0*,-3.2,-5.3,3.5,0.6
CC(=O)NCCNC(=O)c1ccc(NC2=NC3CS(=O)(=O)CC3S2)cc1 (stereo unspecified),-7.8,-3.2,2.1,0.2,2.5,.,.,.,.
CCN1CCN(c2cc(C)c3cc(NC(=O)c4cc(OC)cc(OC)c4)ccc3n2)CC1,-49.5,3.6,-97.8,0.0,11.8,.,.,.,.
O=C(Nc1ccccc1N1CCN(C(=O)c2ccccc2)CC1)c1ccc([N+](=O)[O-])o1,4.0,.,-46.2,.,27.6*,.,.,.,12.4
CCN(CC)c1ccc(-c2nn3c(-c4n[nH]c5c4CCC5)nnc3s2)cc1,72.6*,74.5*,72.3*,77.5*,85.4*,96.0*,76.5*,62.0*,50.3*
COc1ccc(S(=O)(=O)/N=C2\C=C(Nc3ccc(O)cc3)C(=O)c3ccccc32)cc1,103.9*,.,100.3*,.,101.1*,.,113.6*,101.8*,99.7*
COc1ccc(CCC(C)NCCc2ccc(Cl)cc2Cl)cc1 (stereo unspecified),-34.4,.,-11.8,.,3.5,.,.,.,.
CC(C)Oc1cccc(C(=O)NC(=S)Nc2ccccc2)c1,-93.0,-5.6,-89.6,4.2,7.9,-75.1,.,.,.
COc1cc(C(C)=O)ccc1OCC(O)Cn1nc(C)c(Br)c1C (stereo unspecified),-23.0,.,-13.4,.,3.5,.,.,.,.
Cc1ccccc1OCC(=O)N/N=C/c1ccc(N2CCOCC2)o1,-23.0,.,.,.,-3.8,.,.,.,.
COc1ccc(Cl)cc1C(Nc1cccnc1)c1ccc2cccnc2c1O (stereo unspecified),57.4,9.2,51.6,0.2,12.1,-4.1,.,.,.
CS(=O)(=O)N1CCC(C(=O)Nc2cccc([N+](=O)[O-])c2)CC1,-2.2,4.6,-36.4,2.8,9.8,-2.3,.,.,.
